Screens (PubChem)
The list is not random: actives were taken first. Their share in the collection is about 3.7%.
HTT cytoprotect: Huntington cell model cytoprotection by ATP luminescence. PC12 HTT-Q103 induced, cytoprotection, ATP luminescence, 40 h. Potency, µM (doses to about 56.4 µM), for inactives: cytoprotection (ATP increase), actives largely listed as activators. 230,000 compounds, 0.14% hits. AID 1471; further: % of control where 0% means no effect; nearly all actives have a fitted effect of over 45% in size
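PC12 cells with ecdysone-inducible HTT exon 1 Q103-GFP, induced with 100 nM tebufenozide and co-treated with library compounds in a dose series (1536-well, 1500 cells/well). Cytoprotection read as ATP content by ATPlite luminescence.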
Tau FP inhib: tau fibrillization inhibition (FP); K18 P301L tau heparin fibrillization, Alexa594 FP, 6 h; Potency, µM (series often up to 57.7 µM), without a hit: at the highest dose activity, negative = inhibition, actives largely listed as inhibitors; 280,000 compounds, 0.39% hits; further: on the % scale 0 is the no-effect control and ±100 the full control effect; nearly all actives have a fitted effect of over 55% in size
Target sequence (P10636 561-689 P618L limits assumed): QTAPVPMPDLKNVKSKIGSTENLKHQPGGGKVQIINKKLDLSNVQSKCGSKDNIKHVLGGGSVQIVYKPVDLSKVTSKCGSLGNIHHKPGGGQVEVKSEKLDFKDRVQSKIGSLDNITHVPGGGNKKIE
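Heparin (20 uM) drove fibril formation of recombinant tau K18 P301L, 15 uM unlabeled with 0.24 uM Alexa 594 label, for 6 hr at 37 C in 100 mM sodium acetate pH 7. Fluorescence polarization (555/632 nm) read 1 hr after 30 uM ThT.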
Tau ThT inhib: tau fibrillization inhibition (ThT binding); P10636; 270,000 compounds, 2.1% hits; Potency, µM (series often up to 57.4 µM), for inactives: top-dose activity, negative = inhibition, actives largely listed as inhibitors; recombinant tau K18 P301L, heparin-induced fibrillization, ThT fluorescence; AID 1460; further: on the % scale 0 is the no-effect control and ±100 the full control effect; nearly all actives have a fitted effect of over 55% in size
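In this qHTS, human K18 P301L tau is incubated with compound and heparin for 6 hr at 37 C, and Thioflavin T fluorescence then reports fibril load.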
HTT aggregate: reduces HttQ103-GFP aggregates in PC12 cells; PC12 HttQ103-GFP aggregates, Acumen cytometry, 40 h; Potency, µM (top dose mostly 46.1 µM), inactives show top-dose activity change, negative = inhibition, hits mostly inhibitors; 220,000 compounds, 1.1% hits; further: on the % scale 0 is the no-effect control and ±100 the full control effect; nearly all actives have a fitted effect of over 60% in size
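Read-out: GFP aggregate count by laser scanning cytometer (488 nm excitation, 500-530 nm emission, 1–25 µm objects >6 SD above background). Cells: PC12, inducible HTTex1-Q103-GFP, 100 nM tebufenozide; compounds titrated.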
Tau fluor counter: counter-screen for tau fibril formation inhibitors. 280,000 compounds, 0.93% hits. AID 1463. tau K18 P301L Alexa594 fluorescence, heparin fibrillization. Potency, µM (top dose mostly 57.7 µM), for inactives: top-dose activity change, negative = decrease; further: on the % scale 0 is the no-effect control and ±100 the full control effect; nearly all actives have a fitted effect of over 55% in size
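Human tau K18 P301L (15 uM unlabeled, 0.24 uM Alexa 594-labeled) in 100 mM sodium acetate pH 7 with 20 uM heparin, 6 hr at 37 C. ThT 30 uM added, 1 hr ambient; Alexa 594 FP and total fluorescence read at 555/632 nm.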
* = called active by the depositor; [ ] = remark or other dose. The call rests on the fitted dose curve; in most records, active means well fitted curve in the direction sought with a large enough effect; inconclusive means small, poorly fitted or top-dose-only effect, or another doubt; inactive means no such curve, though single readings can be large; an effect the other way counts as inactive or inconclusive. Potency means the concentration at half of the fitted maximal effect.

For Cc1ccnc(Nc2nc(-c3c(C)nc4sccn34)cs2)c1 the results were HTT cytoprotect -39%[10 µM], Tau FP inhib 7%, Tau ThT inhib 7.9µM*, HTT aggregate inconclusive and Tau fluor counter 14µM*[quencher].
Cc1nn(-c2ccccc2)c2c1C(c1ccc(Br)s1)C(C#N)=C(N)O2 (stereo not given) was read as Tau FP inhib 0%, Tau ThT inhib inconclusive, HTT aggregate 5% and Tau fluor counter inconclusive.
O=[N+]([O-])c1c(Nc2ccccc2)ccc2nonc12 was read as HTT cytoprotect 19%[10 µM], Tau FP inhib 4%, Tau ThT inhib -31%, HTT aggregate 8% and Tau fluor counter -14%.
`C=CCN1C(=O)C2(NNc3ccccc3O2)c2ccccc21` (stereo not given) gave HTT cytoprotect -9%, Tau FP inhib 4%, Tau ThT inhib 7.1µM*, HTT aggregate 13%[9.22 µM] and Tau fluor counter 13µM*[quencher].
O=C(CN1c2ccccc2Sc2ccccc21)N/N=C/c1ccccc1 was read as HTT cytoprotect -7%[10 µM], Tau FP inhib 9%, Tau ThT inhib -8%, HTT aggregate -20%[9.22 µM] and Tau fluor counter inconclusive.
`O=C(NC1CCCCC1)c1ccc2c(c1)N(Cc1ccccc1Cl)C(=O)c1ccccc1S2` gave Tau FP inhib -12%, Tau ThT inhib -3% and Tau fluor counter -3%.
`N[C@@H](Cc1ccnnc1)C(=O)O` gave HTT cytoprotect -12%[10 µM].
O=c1[nH]cnc2sc3c(c12)CCCCC3 was read as HTT cytoprotect 2%, Tau FP inhib -2%, Tau ThT inhib -2%, HTT aggregate -32% and Tau fluor counter -6%.
Screening Nc1cc(Cl)c([N+](=O)[O-])cc1O returned HTT cytoprotect 19%.
CCC(=O)Nc1nc(-c2ccccc2)ns1 was read as HTT cytoprotect 0%[10 µM], Tau FP inhib -9%, Tau ThT inhib -19%, HTT aggregate inconclusive and Tau fluor counter -12%.
For N#CC1=C(N)OC2=C(CCC/C2=C/c2ccoc2)C1c1ccoc1 (stereo not given) the results were HTT cytoprotect -3%[10 µM], Tau FP inhib inconclusive, Tau ThT inhib 28µM*, HTT aggregate 1% and Tau fluor counter -21%.
O=C1c2ccccc2C(=O)C1c1ccc(Cl)cc1 was read as HTT cytoprotect -24% and HTT aggregate 11%.
`CCOCCCNS(=O)(=O)c1ccc2c(c1)OCCO2` gave HTT cytoprotect 6%[10 µM], Tau FP inhib -5%, Tau ThT inhib 16µM*, HTT aggregate 5% and Tau fluor counter 16µM*[quencher].
Screening COC(=O)c1cc(OC)c(OC)cc1NC(=O)Nc1ccc(OC)cc1OC returned HTT cytoprotect -8%, Tau FP inhib 0%, Tau ThT inhib -10%, HTT aggregate 14% and Tau fluor counter -12%.
`Cc1ccc2nc(-c3cccs3)c(Nc3c(C)cccc3C)n2c1` gave Tau FP inhib -12%, Tau ThT inhib -16% and Tau fluor counter -29%.
For Cc1ccc(CNCCNCCO)s1 the results were Tau FP inhib -8%, Tau ThT inhib 0%, HTT aggregate 19% and Tau fluor counter 0%.
Screening Cc1ccc(S(=O)(=O)Nc2cc(=O)[nH]c(SCC(=O)Nc3cccc(C)c3)n2)cc1 returned HTT cytoprotect 1%[10 µM], Tau FP inhib 16µM*, HTT aggregate -5%[9.22 µM] and Tau fluor counter inconclusive.
O=[N+]([O-])c1cnc2ccccn12 was read as HTT cytoprotect 4µM*, Tau FP inhib 0%, HTT aggregate 7%[9.22 µM] and Tau fluor counter 5%.
`COc1ccc(-c2[nH]c3ccccc3c2SCCNC(=O)c2cc3ccccc3oc2=O)cc1` gave Tau FP inhib 14%, Tau ThT inhib inconclusive, HTT aggregate -7% and Tau fluor counter 11µM*[quencher].
Cc1ccc(NC(=O)Nc2nnc(Cc3ccc([N+](=O)[O-])cc3)s2)cc1C was read as HTT cytoprotect -7%[10 µM], Tau FP inhib inconclusive, Tau ThT inhib inconclusive, HTT aggregate -2% and Tau fluor counter 5µM*[quencher].
`CCN1CCN(c2cc(C)c3cc(NC(=O)/C=C/c4cccc(Cl)c4)ccc3n2)CC1` gave Tau FP inhib 3%, Tau ThT inhib 3.2µM* and Tau fluor counter 3.5µM*[quencher].
`N#CC1=C(N)C(C#N)(C#N)C(c2ccc[nH]2)C2CCCC=C12` (stereo not given) gave HTT cytoprotect 13%[10 µM], Tau FP inhib inconclusive, Tau ThT inhib 14µM*, HTT aggregate 18%[9.22 µM] and Tau fluor counter inconclusive.
Screening O=C(OCC(=O)N1CCCCC1)c1cc2ccccc2cc1O returned HTT cytoprotect -21%[0.074 µM], Tau FP inhib -5%, Tau ThT inhib inconclusive, HTT aggregate 1% and Tau fluor counter -15%.
For CN1CCN([C@@H]2Cc3ccccc3Sc3ccc(Cl)cc32)CC1 the results were HTT cytoprotect 7%[1.9 µM].
Screening CCC(C(=O)NNC(=O)c1cnccn1)c1ccccc1 (stereo not given) returned HTT cytoprotect 2%[10 µM], Tau FP inhib -1%, Tau ThT inhib -4%, HTT aggregate 7.9µM* and Tau fluor counter 0%.
`c1ccc2sc(Nc3nc4cc5c(cc4s3)OCO5)nc2c1` gave Tau FP inhib 3%, Tau ThT inhib 1%, HTT aggregate -4% and Tau fluor counter 0%.
`C[C@H]1CCCC2(CC[N+](C)(CCC[N+](C)(C)C)CC2)C1` (stereo not given in full) gave HTT cytoprotect -9%[10 µM].
`CCOC(=O)C1=C(C)NC(C)=C(C(=O)OC)[C@H]1c1cccc(Cl)c1Cl` gave HTT cytoprotect -18%[1.9 µM].
CC(C)=CCC/C(C)=C/CO/N=C1/C[C@@H](O)[C@@H](O)[C@@H]2[C@@H]3C(=O)N(C4CCCCC4)C(=O)[C@H]3CC[C@@H]12 was read as HTT cytoprotect 4%[10 µM], Tau FP inhib -1%[11.6 µM], Tau ThT inhib -4%[11.5 µM] and Tau fluor counter -8%[11.6 µM].
`CCN(CC)c1ccc2nc3c(=O)n(C)c(=O)n(C)c3nc2c1` gave Tau FP inhib inconclusive, Tau ThT inhib 16µM* and Tau fluor counter inconclusive.
For O=C(COC(=O)c1ccc2c(c1[N+](=O)[O-])C(=O)c1ccccc1C2=O)NC1CC1 the results were HTT cytoprotect -63%, Tau FP inhib -5%, Tau ThT inhib 10µM*, HTT aggregate -9% and Tau fluor counter inconclusive.
